Rows were chosen to be rich in hits. Some 21% of all compounds tested hit in one or more screens of this group.
RORgamma inh: blocks mouse ROR gamma transcriptional activity; P51450; Drosophila S2 Gal4-RORgamma UAS-luciferase reporter, 20 h; Potency, µM (highest dose often 53.6 µM), most hits filed as inhibitors; actives 5.4% (n = 310,000); AID 2551; note: nearly all actives have a fitted effect of over 60% in size
Target sequence (P51450 whole entry, looked up, the tested form may be a part): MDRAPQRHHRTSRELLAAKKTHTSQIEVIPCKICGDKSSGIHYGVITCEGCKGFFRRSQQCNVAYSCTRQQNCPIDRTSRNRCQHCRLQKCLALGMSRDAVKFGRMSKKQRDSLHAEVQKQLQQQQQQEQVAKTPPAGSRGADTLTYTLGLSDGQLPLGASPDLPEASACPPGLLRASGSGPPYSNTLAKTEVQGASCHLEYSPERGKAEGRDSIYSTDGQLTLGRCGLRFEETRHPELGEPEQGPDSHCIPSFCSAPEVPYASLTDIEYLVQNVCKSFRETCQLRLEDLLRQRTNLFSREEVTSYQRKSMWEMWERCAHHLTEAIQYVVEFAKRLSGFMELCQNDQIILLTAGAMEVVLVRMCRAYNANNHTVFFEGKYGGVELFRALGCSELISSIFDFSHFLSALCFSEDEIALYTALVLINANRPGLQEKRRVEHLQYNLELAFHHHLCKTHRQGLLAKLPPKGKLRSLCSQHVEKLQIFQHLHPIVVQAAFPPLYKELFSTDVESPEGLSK
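Luminescence from a UAS-regulated Photinus luciferase reporter in stably transfected Drosophila Schneider cells is measured; decreased signal marks ROR gamma inhibition. Fusion expression is induced by 700 uM copper sulfate for 20 hr.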
ELG1 DNA repair: blocks ELG1-dependent DNA repair in HEK293T cells. actives 2.3% (n = 330,000). HEK293T ELG1-luciferase reporter, luminescence, 16 h; DNA damage induced by 5-fluorouridine. Potency, µM (series often up to 46.1 µM), most hits filed as inhibitors; note: nearly all actives have a fitted effect of over 55% in size
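Step one: seed 2,000 cells per well. Step two: pin-transfer compound or DMSO alongside 5-fluorouridine. Step three: incubate 16 hr, 37 °C, 5% CO2. Step four: add ONE-Glo, wait 30 min, read luminescence.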
TDP1 cell CPT: growth inhibition of DT40 Tdp1-/-;hTDP1 cells with camptothecin (screen for TDP1 inhibitors) | chicken DT40 Tdp1-/-;hTDP1 cells + 20 nM CPT, ATP luminescence, 48 h | actives 12% (n = 420,000) | AID 686979 | Potency, µM (doses to about 46.2 µM), hits mostly inhibitors; note: nearly all actives have a fitted effect of over 55% in size
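Chicken DT40 Tdp1-/- cells stably complemented with human TDP1 were seeded at 400 cells/well in medium containing 20 nM camptothecin, exposed to pin-transferred compounds, and grown at 37 °C for at least 48 hr. Viability was read as ATP luminescence.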
IL-1B inflam inh: blocks inflammasome-driven IL-1 beta release | activity change, % at 57.5 µM | actives 4.7% (n = 360,000) | THP-1 LPS/ATP IL-1B secretion, AlphaLISA, 16 h; hits give low values; in the data active = activity change below about -50%; inconclusive = mostly about -30% to -49%
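THP-1 cells pretreated 1 hr with compounds (up to 57.5 uM final), then stimulated with LPS (250 ng/mL final) plus ATP (1.25 mM final); secreted IL-1B measured by AlphaLISA after 16 hr, decreased signal indicating inhibition.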
Gal4-VP16 FLuc: Gal4-VP16 reporter inhibition counter-screen; Potency, µM (highest dose often 53.6 µM), usual class: inhibitors; actives 3.5% (n = 310,000); AID 2546; Drosophila S2 Gal4-VP16 UAS-luciferase, luminescence, 20 h;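 note: Gal4-VP16 expression switched on by copper sulfate through the metallothionein promoter; nearly all actives have a fitted effect of over 50% in size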
DT40 TDP1 no CPT: qHTS for Inhibitors of human tyrosyl-DNA phosphodiesterase 1 (TDP1): qHTS in cells in absence of CPT. DT40 Tdp1-/- hTDP1 cells, no CPT, ATP luminescence, 48 h. Potency, µM (doses to about 46.2 µM), usual class: inhibitors. actives 15% (n = 420,000). AID 686978, 2013; note: nearly all actives have a fitted effect of over 55% in size
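DT40 Tdp1-/-;hTDP1 cells, no CPT (DMSO vehicle only), 400 cells/well; compounds pin-transferred; ≥48 hr, 37 °C; CellTiter-Glo 30 min RT dark, luminescence read.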
Of the large screens only hits and unclear results are named; the others gave an inactive call. Unless noted, calls come from the whole dose curve; as a rule, active = well fitted curve in the direction sought with a large enough effect; inconclusive = small, poorly fitted or top-dose-only effect, or another doubt; inactive = no such curve, though single readings can be large; an effect the other way counts as inactive or inconclusive.

COc1ccc(Cn2c(-c3ccc(OC)cc3)n[nH]c2=S)cc1	RORgamma inh 7.94µM
CC(c1n[nH]c(=S)n1Cc1ccccc1)N(C)C (centres undefined)	RORgamma inh 1.78µM, TDP1 cell CPT inconclusive, Gal4-VP16 FLuc inconclusive, DT40 TDP1 no CPT inconclusive
Cc1cc(NC(=O)CC2CCCC2)n(-c2nc3ccccc3[nH]2)n1	RORgamma inh 1.78µM, ELG1 DNA repair 23.1µM, TDP1 cell CPT inconclusive, Gal4-VP16 FLuc 3.55µM, DT40 TDP1 no CPT 20.6µM
O=C(NNC(=O)c1ccccc1F)c1ccc(-c2ccccc2Cl)o1	IL-1B inflam inh -52, DT40 TDP1 no CPT inconclusive (no result: RORgamma inh, ELG1 DNA repair, Gal4-VP16 FLuc)
CCC[C@H]1COCCS(=O)(=O)N1Cc1ccc(Br)cc1	TDP1 cell CPT inconclusive, DT40 TDP1 no CPT 11µM (no result: IL-1B inflam inh)
Cc1cnc(NC(=O)CC2OC(=O)c3ccccc32)s1 (centres undefined)	none (no result: RORgamma inh, Gal4-VP16 FLuc)
CCCCNC(=S)NNC(=O)c1csc(C)c1C	RORgamma inh inconclusive, TDP1 cell CPT inconclusive, Gal4-VP16 FLuc 14µM, DT40 TDP1 no CPT inconclusive
C1=C\CCC2(OCCO2)C2(CC/1)OCCO2	none (no result: RORgamma inh, ELG1 DNA repair, Gal4-VP16 FLuc)
CCN(Cc1ccccc1)C(=O)c1ccc(C)c(S(=O)(=O)N2CCCCC2)c1	TDP1 cell CPT inconclusive, DT40 TDP1 no CPT 16µM (no result: RORgamma inh, Gal4-VP16 FLuc)
COc1ccc(CNC(=O)c2cn(Cc3ccc(S(=O)(=O)N(C)C)cc3)c(=O)s2)cc1	TDP1 cell CPT inconclusive, DT40 TDP1 no CPT inconclusive (no result: RORgamma inh, ELG1 DNA repair, Gal4-VP16 FLuc)
COc1ccc2oc(=O)c(C(=O)N3CCN(c4ccc(C)cc4)CC3)cc2c1	DT40 TDP1 no CPT inconclusive (no result: RORgamma inh, ELG1 DNA repair, IL-1B inflam inh, Gal4-VP16 FLuc)
O=C(CCOc1ccccc1)NO	TDP1 cell CPT 10µM, DT40 TDP1 no CPT 11.2µM (no result: RORgamma inh, ELG1 DNA repair, IL-1B inflam inh, Gal4-VP16 FLuc)
O=C(CSc1nnc(-c2ccncc2)n1Cc1ccco1)OC1CCCCC1	RORgamma inh 10µM, Gal4-VP16 FLuc inconclusive
CN(C)CCNc1ccc2nnn3c4ccc(O)cc4c(=O)c1c23	TDP1 cell CPT 0.18µM, IL-1B inflam inh -53, DT40 TDP1 no CPT 0.18µM (no result: RORgamma inh, ELG1 DNA repair, Gal4-VP16 FLuc)
O=C1NC[C@H](CCCCN2C[C@H](Cc3ccc(O)cc3)N(CC3CCCCC3)C(=O)C2=O)N(Cc2ccccc2)C1=O	none (no result: RORgamma inh, ELG1 DNA repair, Gal4-VP16 FLuc)
Cc1c(O)c(CN(C)C)cc2c1oc(=O)c1ccccc12	IL-1B inflam inh inconclusive, DT40 TDP1 no CPT inconclusive
COc1ccc(C(CNC(=O)C(CCSC)NC(=O)c2ccccc2Cl)N2CCCCC2)cc1 (centres undefined)	none (no result: RORgamma inh, Gal4-VP16 FLuc)
O=C(O)CCCCCCCCc1cn(CC2CCCCC2)nn1	RORgamma inh 4.5µM, Gal4-VP16 FLuc 1.8µM
CC(Nc1nc(-c2cccnc2)nc2ccccc12)c1ccccc1 (centres undefined)	TDP1 cell CPT inconclusive, DT40 TDP1 no CPT inconclusive (no result: RORgamma inh, ELG1 DNA repair, Gal4-VP16 FLuc)
CC1=CC(=O)C2=C(C)C[C@@H]3OC(=O)[C@@H](C)[C@H]3C=C12	none (no result: ELG1 DNA repair, IL-1B inflam inh)
NS(=O)(=O)c1ccc(CCNC(=O)c2ccc3nc(CCc4ccccc4)oc3c2)cc1	TDP1 cell CPT inconclusive (no result: RORgamma inh, ELG1 DNA repair, IL-1B inflam inh, Gal4-VP16 FLuc)
COc1ccc(-c2c[n+]3c(n2-c2c(C)n(C)n(-c4ccccc4)c2=O)CCCCC3)cc1	DT40 TDP1 no CPT inconclusive
COc1cc(NC(=O)c2ccnc(N)c2)cc(C(=O)Nc2cccc(C(F)(F)F)c2)c1	TDP1 cell CPT 23.1µM, DT40 TDP1 no CPT 20.6µM
COc1ccc(N=C2SCC(c3ccc([N+](=O)[O-])cc3)=NN2CCO)cc1	ELG1 DNA repair inconclusive, DT40 TDP1 no CPT inconclusive (no result: IL-1B inflam inh)
CCOc1ccccc1N1CC(c2nc3ccccc3n2CCCCOc2cc(C)ccc2C)CC1=O (centres undefined)	TDP1 cell CPT 26µM, DT40 TDP1 no CPT inconclusive (no result: RORgamma inh, ELG1 DNA repair, IL-1B inflam inh, Gal4-VP16 FLuc)
CC1=C(C(=O)OCc2ccccc2)C(c2ccc(C)cc2)NC(=O)N1 (centres undefined)	DT40 TDP1 no CPT inconclusive (no result: RORgamma inh, ELG1 DNA repair, Gal4-VP16 FLuc)
COc1cccc(CNC(=O)C(Cc2ccccc2)n2cccc2)c1 (centres undefined)	TDP1 cell CPT inconclusive, IL-1B inflam inh inconclusive, DT40 TDP1 no CPT inconclusive

Screens as filed in PubChem.
